# Measurements as given in the supplement of paper PMC12350171.
# Structures can show the parent of a compound that is named as a salt.
# System: S. enterica typhimurium tolC KO
# Test: growth AUC normalised to DMSO control (median) (fraction of control); higher = less growth inhibition, active = hit call of the paper
# Details: 20 µM;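 active = normalised median growth AUC below 0.1 of DMSO control; inactive = AUC 0.1 or higher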
# Outline: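 For normalised area under the curve, growth curves were truncated at entry into stationary phase, integrated by the trapezoidal rule and divided against vehicle wells on the same plate. The curves came from strains passaged twice overnight without oxygen and then grown in mGAM in 96-well plates at a starting OD578 of 0.01. Each well held an approved-drug library compound at 20 μM with 1% DMSO, and OD578 was read hourly for 24 h in an anaerobic incubator. Values are medians of three biological replicates.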
# 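Further: active when median AUC fell below 0.1.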
row,SMILES,growth AUC normalised to DMSO control
1,O=C(NCC(O)CO)c1c(I)c(C(=O)NCC(O)CO)c(I)c(N(CCO)C(=O)CO)c1I (stereo not given) [Ioversol],1.01 (inactive)
2,CC(CN(C)C)CN1c2ccccc2Sc2ccccc21 (stereo not given) [Trimeprazine tartrate],0.972 (inactive)
3,CCCCC[C@H](O)/C=C/[C@H]1[C@H](O)CC(=O)[C@@H]1CCCCCCC(=O)O [Alprostadil],1.01 (inactive)
4,CCCCOC(=O)c1ccc(O)cc1 [Butylparaben],0.953 (inactive)
5,CN1CCCN=C1/C=C/c1cccc(O)c1 [Oxantel pamoate],1.01 (inactive)
6,Cc1ccc(S(=O)(=O)NC(=O)NN2CC3CCCC3C2)cc1 (stereo not given) [Gliclazide],1.01 (inactive)
7,CC1CNc2c(cccc2S(=O)(=O)N[C@@H](CCCNC(=N)N)C(=O)N2CC[C@@H](C)C[C@@H]2C(=O)O)C1 (stereo not given in full) [Argatroban],0.996 (inactive)
8,CCCCC1C(=O)N(c2ccccc2)N(c2ccc(O)cc2)C1=O (stereo not given) [Oxyphenbutazone],1.01 (inactive)
9,COc1c(N2C[C@@H]3CCCN[C@@H]3C2)c(F)cc2c(=O)c(C(=O)O)cn(C3CC3)c12 [Moxifloxacin],0.00519 (active)
10,CN(Cc1ccc(C(C)(C)C)cc1)Cc1cccc2ccccc12 [Butenafine hydrochloride],0.957 (inactive)
11,CC(=O)OCC(=O)[C@@]12N=C(C)O[C@@H]1C[C@H]1[C@@H]3CCC4=CC(=O)C=C[C@]4(C)[C@H]3[C@@H](O)C[C@@]12C [Deflazacort],0.987 (inactive)
12,CN1CCN(C2=Nc3ccccc3Oc3ccc(Cl)cc32)CC1 [Loxapine succinate],0.96 (inactive)
13,CC(C)(C)NCC(O)COc1cccc2c1CCC(=O)N2 (stereo not given) [Carteolol hydrochloride],0.991 (inactive)
14,O=C(CCCCCCC(=O)Nc1ccccc1)NO [Vorinostat],1 (inactive)
15,O=C1CN(/N=C/c2ccc([N+](=O)[O-])o2)C(=O)N1 [Nitrofurantoin],0.858 (inactive)
16,N=C(N)NCC1COC2(CCCCC2)O1 (stereo not given) [Guanadrel sulfate],0.99 (inactive)
17,CC(=O)Nc1ccc(OCC(O)CNC(C)C)cc1 (stereo not given) [Practolol],1.02 (inactive)
18,C[C@H](O)C(=O)Nc1c(I)c(C(=O)NC(CO)CO)c(I)c(C(=O)NC(CO)CO)c1I [Iopamidol],1.01 (inactive)
19,Cc1ncc(CO)c(CO)c1O [Pyridoxine hydrochloride],0.992 (inactive)
20,CC1=C(CC(=O)O)c2cc(F)ccc2/C1=C\c1ccc([S+](C)[O-])cc1 (stereo not given) [Sulindac],0.984 (inactive)

row,SMILES,growth AUC normalised to DMSO control
1,CC(C)CC(=O)N[C@H](C(=O)N[C@H](C(=O)N[C@@H](CC(C)C)[C@@H](O)CC(=O)N[C@@H](C)C(=O)N[C@@H](CC(C)C)[C@@H](O)CC(=O)O)C(C)C)C(C)C [Pepstatin A],0.988 (inactive)
2,CC(COc1ccccc1)N(CCCl)Cc1ccccc1 (stereo not given) [Phenoxybenzamine hydrochloride],0.99 (inactive)
3,CCN[C@H]1CN(CCCOC)S(=O)(=O)c2sc(S(N)(=O)=O)cc21 [Brinzolamide],1 (inactive)
4,CCCCOc1cc(C(=O)OCCN(CC)CC)ccc1N [Benoxinate hydrochloride],0.991 (inactive)
5,CNCC[C@@H](Oc1ccccc1C)c1ccccc1 [Tomoxetine hydrochloride],0.974 (inactive)
6,Cc1cc(=O)n(-c2ccccc2)n1C [Antipyrine],1.01 (inactive)
7,OC(Cn1cncn1)(Cn1cncn1)c1ccc(F)cc1F [Fluconazole],1 (inactive)
8,O=C1O[C@H]([C@@H](O)CO)C(O)=C1O [Ascorbic acid],0.997 (inactive)
9,"c1ccc(CNc2ncnc3nc[nH]c23)cc1 [Aminopurine, 6-benzyl]",0.995 (inactive)
10,CC(CCc1ccccc1)NCC(O)c1ccc(O)c(C(N)=O)c1 (stereo not given) [Labetalol hydrochloride],0.986 (inactive)
11,OCCN(CCO)c1nc(N2CCCCC2)c2nc(N(CCO)CCO)nc(N3CCCCC3)c2n1 [Dipyridamole],0.956 (inactive)
12,CCCCCCCCNC(C)C(O)c1ccc(SC(C)C)cc1 (stereo not given) [Suloctidil],0.997 (inactive)
13,CCCCCCC[N+](CC)(CC)CCCCc1ccc(Cl)cc1 [Clofilium tosylate],0.541 (inactive)
14,C=CC[N@@+]12CC[C@@]34c5ccccc5N5/C=C6/[C@H]7C[C@H]8[C@@]9(CC[N@@+]8(CC=C)C/C7=C/CO)c7ccccc7N(/C=C(/[C@@H](C[C@@H]31)/C(=C\CO)C2)[C@H]54)[C@@H]69 [Alcuronium chloride],1 (inactive)
15,CCc1ccc(CCOc2ccc(CC3SC(=O)NC3=O)cc2)nc1 (stereo not given) [Pioglitazone],0.993 (inactive)
16,CC1CC(OC(=O)c2ccccc2O)CC(C)(C)C1 (stereo not given) [Homosalate],0.998 (inactive)
17,CC(C)N1CCN(c2ccc(OCC3COC(Cn4cncn4)(c4ccc(Cl)cc4Cl)O3)cc2)CC1 (stereo not given) [Terconazole],0.97 (inactive)
18,O=C(Nc1ccc([N+](=O)[O-])cc1Cl)c1cc(Cl)ccc1O [Niclosamide],0.00688 (active)
19,CCN1C(=O)NC(c2ccccc2)C1=O (stereo not given) [Ethotoin],1 (inactive)
20,COc1cc(Cc2cnc(N)nc2N)cc(OC)c1OC [Trimethoprim],0.132 (inactive)
